Results reported in PubChem BioAssay AID1159580 (chemical genetic matrix, 2015).
About 2,000 (36%) of roughly 5,500 compounds were called active. Inconclusive results (about 18%) are left out. No stated cut-off is given here; in the data, active means normalized growth mostly below about 0.91 (no sharp cut-off); inconclusive means no clear call, values can overlap the other calls; inactive means mostly above about 0.92. The list shows a part of the results.

Test: chemical genetic growth profiling, strain panel (AID 1159580);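 further: tested at 20 µM; growth read once vehicle control cultures reached saturation at 30 °C; 1 = growth at the plate median or of vehicle wells; lower values mean less growth of the strain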
Conditions: growth OD
[1] = S. cerevisiae deletion strains, locus YAL013W, strain DEP1, hits give low values
[2] = S. cerevisiae deletion strains, locus YDR150W, strain NUM1, hits give low values
[3] = S. cerevisiae deletion strains, locus YGR078C, strain PAC10, hits give low values
[4] = S. cerevisiae deletion strains, locus YJR075W, strain HOC1, hits give low values
[5] = S. cerevisiae deletion strains, locus YMR307W, strain GAS1, hits give low values
[6] = S. cerevisiae deletion strains, locus YNL128W, strain TEP1, hits give low values
[7] = S. cerevisiae deletion strains, locus YNL153C, strain GIM3, hits give low values
[8] = S. cerevisiae deletion strains, locus YNL322C, strain KRE1, hits give low values
[9] = S. cerevisiae deletion strains, locus YPL055C, strain LGE1, hits give low values
[10] = S. cerevisiae deletion strains, locus YPL241C, strain CIN2, hits give low values

Measured: normalized growth

NC(=S)NCCCC(N)C(=O)O (centres undefined)
inactive: [1] 1.01 | S. cerevisiae deletion strains, locus YAL040C, strain CLN3, hits give low values 1 | S. cerevisiae deletion strains, locus YCL061C, strain MRC1 (second series), hits give low values 1.01 | [2] 1.01 | S. cerevisiae deletion strains, locus YDR363W, strain ESC2, hits give low values 1.02 | S. cerevisiae deletion strains, locus YER002W, strain NOP16, hits give low values 1.02 | [3] 1.01 | [4] 1.02 | [5] 1.01 | [6] 1.03 | [7] 1.01 | S. cerevisiae deletion strains, locus YNL175C, strain NOP13, hits give low values 1.03 | S. cerevisiae deletion strains, locus YNL197C, strain WHI3, hits give low values 1.01 | S. cerevisiae deletion strains, locus YNL224C, strain SQS1, hits give low values 1.02 | [8] 1.02 | S. cerevisiae deletion strains, locus YOR083W, strain WHI5 (second series), hits give low values 0.994 | [9] 1.03 | [10] 1.01

CCc1cccc(CC)c1N(COC)C(=O)CCl
inactive: [1] 1 | S. cerevisiae deletion strains, locus YBR021W, strain FUR4, hits give low values 1.01 | S. cerevisiae deletion strains, locus YBR229C, strain ROT2, hits give low values 1.01 | S. cerevisiae deletion strains, locus YCL029C, strain bik1, hits give low values 1.02 | S. cerevisiae deletion strains, locus YDL035C, strain GPR1, hits give low values 1.02 | S. cerevisiae deletion strains, locus YDL074C, strain BRE1, hits give low values 1.03 | S. cerevisiae deletion strains, locus YDL101C, strain DUN1, hits give low values 1.01 | S. cerevisiae deletion strains, locus YDL134C, strain PPH21, hits give low values 1.01 | S. cerevisiae deletion strains, locus YDL185W, strain tfp1, hits give low values 1.02 | S. cerevisiae deletion strains, locus YDL192W, strain arf1, hits give low values 1.03 | S. cerevisiae deletion strains, locus YDR101C, strain arx1, hits give low values 1.02 | [2] 0.995 | S. cerevisiae deletion strains, locus YDR162C, strain NBP2, hits give low values 0.999 | S. cerevisiae deletion strains, locus YDR318W, strain mcm21, hits give low values 1.02 | S. cerevisiae deletion strains, locus YDR388W, hits give low values 1.02 | S. cerevisiae deletion strains, locus YDR502C, strain sam2, hits give low values 1.02 | S. cerevisiae deletion strains, locus YEL061C, strain CIN8, hits give low values 1 | S. cerevisiae deletion strains, locus YER110C, hits give low values 1.01 | S. cerevisiae deletion strains, locus YER155C, strain BEM2, hits give low values 1 | S. cerevisiae deletion strains, locus YER167W, strain BCK2, hits give low values 1 | S. cerevisiae deletion strains, locus YGL078C, strain dbp3, hits give low values 1.02 | S. cerevisiae deletion strains, locus YGL086W, strain mad1, hits give low values 0.999 | S. cerevisiae deletion strains, locus YGL248W, strain PDE1, hits give low values 1.01 | [3] 1.01 | S. cerevisiae deletion strains, locus YGR135W, strain pre9, hits give low values 1.02 | S. cerevisiae deletion strains, locus YGR229C, strain SMI1, hits give low values 1.02 | S. cerevisiae deletion strains, locus YGR252W, strain gcn5, hits give low values 1.05 | S. cerevisiae deletion strains, locus YHR030C, strain SLT2, hits give low values 1 | S. cerevisiae deletion strains, locus YHR079C, strain IRE1 (second series), hits give low values 1.02 | S. cerevisiae deletion strains, locus YHR094C, strain hxt1, hits give low values 1.02 | S. cerevisiae deletion strains, locus YHR129C, strain ARP1, hits give low values 1 | S. cerevisiae deletion strains, locus YHR200W, strain rpn10, hits give low values 1.02 | S. cerevisiae deletion strains, locus YIL066C, strain RNR3, hits give low values 1.01 | S. cerevisiae deletion strains, locus YIL073C, strain SPO22, hits give low values 1.11 | S. cerevisiae deletion strains, locus YIL125W, strain kgd1, hits give low values 1.01 | S. cerevisiae deletion strains, locus YIR030C, strain dcg1, hits give low values 1.03 | S. cerevisiae deletion strains, locus YJL095W, strain BCK1, hits give low values 1.02 | S. cerevisiae deletion strains, locus YJL134W, strain LCB3, hits give low values 1.01 | S. cerevisiae deletion strains, locus YJL168C, strain set2, hits give low values 1.03 | S. cerevisiae deletion strains, locus YJL187C, strain SWE1 (second series), hits give low values 1 | S. cerevisiae deletion strains, locus YJR043C, strain POL32, hits give low values 1.01 | [4] 1.01 | S. cerevisiae deletion strains, locus YKL009W, strain mrt4, hits give low values 1.05 | S. cerevisiae deletion strains, locus YKL068W, hits give low values 0.999 | S. cerevisiae deletion strains, locus YKL085W, strain MDH1 (second series), hits give low values 1.01 | S. cerevisiae deletion strains, locus YKL085W, strain MDH1, hits give low values 1.01 | S. cerevisiae deletion strains, locus YKL190W, strain CNB1, hits give low values 0.992 | S. cerevisiae deletion strains, locus YKR001C, strain vps1, hits give low values 1.04 | S. cerevisiae deletion strains, locus YLR039C, strain RIC1, hits give low values 1 | S. cerevisiae deletion strains, locus YLR058C, strain SHM2, hits give low values 1.01 | S. cerevisiae deletion strains, locus YLR102C, strain apc9, hits give low values 1.03 | S. cerevisiae deletion strains, locus YLR262C, strain YPT6, hits give low values 1.02 | S. cerevisiae deletion strains, locus YLR268W, strain sec22, hits give low values 1.02 | S. cerevisiae deletion strains, locus YLR330W, strain CHS5, hits give low values 1.01 | S. cerevisiae deletion strains, locus YLR342W, strain FKS1 (second series), hits give low values 1 | S. cerevisiae deletion strains, locus YLR371W, strain rom2, hits give low values 1.02 | S. cerevisiae deletion strains, locus YLR418C, strain cdc73, hits give low values 1.05 | S. cerevisiae deletion strains, locus YML016C, strain PPZ1, hits give low values 1 | S. cerevisiae deletion strains, locus YML032C, strain rad52, hits give low values 1.03 | S. cerevisiae deletion strains, locus YML124C, strain tub3, hits give low values 1.01 | S. cerevisiae deletion strains, locus YMR078C, strain ctf18, hits give low values 1.02 | S. cerevisiae deletion strains, locus YMR223W, strain ubp8, hits give low values 1.02 | S. cerevisiae deletion strains, locus YMR263W, strain SAP30, hits give low values 0.997 | [5] 1.01 | S. cerevisiae deletion strains, locus YNL067W, strain RPL9B, hits give low values 1 | [6] 1.01 | [7] 1 | S. cerevisiae deletion strains, locus YNL233W, strain BNI4, hits give low values 1.01 | S. cerevisiae deletion strains, locus YNL250W, strain rad50, hits give low values 1.02 | S. cerevisiae deletion strains, locus YNL271C, strain bni1, hits give low values 1.03 | S. cerevisiae deletion strains, locus YNL298W, strain CLA4, hits give low values 1.03 | S. cerevisiae deletion strains, locus YNL307C, strain MCK1, hits give low values 1.03 | [8] 1 | S. cerevisiae deletion strains, locus YNR052C, strain pop2, hits give low values 1.03 | S. cerevisiae deletion strains, locus YOL006C, strain TOP1, hits give low values 1.05 | S. cerevisiae deletion strains, locus YOL012C, strain htz1 1.33 | S. cerevisiae deletion strains, locus YOL147C, strain pex11, hits give low values 1.02 | S. cerevisiae deletion strains, locus YOR061W, strain CKA2, hits give low values 0.999 | S. cerevisiae deletion strains, locus YOR069W, strain VPS5, hits give low values 0.999 | S. cerevisiae deletion strains, locus YOR136W, strain idh2, hits give low values 1.02 | S. cerevisiae deletion strains, locus YOR144C, strain elg1, hits give low values 1.02 | S. cerevisiae deletion strains, locus YOR184W, strain ser1, hits give low values 1.04 | S. cerevisiae deletion strains, locus YOR316C, strain cot1, hits give low values 1.03 | [9] 1.02 | [10] 1.01 | S. cerevisiae deletion strains, locus YPR119W, strain clb2, hits give low values 1.02 | S. cerevisiae deletion strains, locus YPR141C, strain kar3, hits give low values 1.03 | S. cerevisiae deletion strains, locus YPR163C, strain tif3, hits give low values 1.03 | S. cerevisiae deletion strains, locus YPR167C, strain met16, hits give low values 1.02 | S. cerevisiae deletion strains, strain wtn01, hits give low values 1.01 | S. cerevisiae strains, strain wild type, hits give low values 1
